DRD3 antagonist: D3 dopamine receptor (human) antagonism | D3R cells, DiscoveRx beta-arrestin luminescence, antagonist mode; active compounds read low | max response, negative = inhibition, % | P35462 | AID 652054 | actives 2.5% (n = 360,000); in the data active = max response below about -50%; inconclusive = no clear call, values can overlap the other calls; also: % is scaled to controls: 0 for no effect and ±100 for the full control effect
Target sequence (P35462 whole entry, looked up): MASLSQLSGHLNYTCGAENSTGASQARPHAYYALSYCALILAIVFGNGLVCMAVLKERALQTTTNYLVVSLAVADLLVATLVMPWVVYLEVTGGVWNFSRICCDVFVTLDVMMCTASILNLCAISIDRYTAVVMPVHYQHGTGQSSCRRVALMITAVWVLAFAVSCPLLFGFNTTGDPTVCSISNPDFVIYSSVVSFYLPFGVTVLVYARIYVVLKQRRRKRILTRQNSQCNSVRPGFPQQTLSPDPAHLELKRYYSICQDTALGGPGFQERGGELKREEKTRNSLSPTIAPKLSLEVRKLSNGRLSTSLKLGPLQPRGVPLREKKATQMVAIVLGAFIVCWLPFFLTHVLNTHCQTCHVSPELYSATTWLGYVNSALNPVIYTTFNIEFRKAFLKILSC
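Cells expressing the human receptor were seeded at 1500 cells/well, incubated overnight at 37 degrees C in 5% CO2, then exposed to library compounds with dopamine controls for 90 minutes at 37 degrees C before luminescent detection.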
D3 ag: activates the human D3 dopamine receptor | actives 0.58% (n = 410,000) | D3R DiscoveRx beta-arrestin cells, luminescence, 90 min | P35462 | max activation, %; in the data active = max activation above about 30%; also: 0% is about no effect
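Cells at 1500/well, incubated overnight, then treated with pinned compounds (dopamine as control) for 90 min at 37 degrees C. DiscoveRx reagent added for 30 - 60 minutes at room temperature; luminescence read.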
DT40 TDP1 no CPT: qHTS for Inhibitors of human tyrosyl-DNA phosphodiesterase 1 (TDP1): qHTS in cells in absence of CPT; DT40 Tdp1-/- hTDP1 cells, no CPT, ATP luminescence, 48 h; Potency, µM (series often up to 46.2 µM), for the others: at the top dose activity change, negative = growth inhibition, actives largely listed as inhibitors; actives 15% (n = 420,000); also: potency is read from the fitted curve at half-maximal effect; % is scaled to controls: 0 for no effect and ±100 for the full control effect; nearly all actives have a fitted effect of over 55% in size
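Chicken DT40 Tdp1-/- cells complemented with human TDP1, screened without camptothecin (DMSO vehicle only), 400 cells/well. Compounds pin-transferred, cells incubated at 37 °C for at least 48 hr. Growth read as ATP-dependent luminescence (CellTiter-Glo, 30 min at RT).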
IL1B secr inh: blocks inflammasome-driven IL-1 beta release; actives 4.7% (n = 360,000); THP-1 LPS/ATP IL-1B secretion, AlphaLISA, 16 h; active compounds read low; activity change, % at 57.5 µM; in the data active = activity change below about -50%; inconclusive = mostly about -30% to -49%; also: % is scaled to controls: 0 for no effect and ±100 for the full control effect
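THP-1 cells pretreated 1 hr with compounds (up to 57.5 uM final), then stimulated with LPS (250 ng/mL final) plus ATP (1.25 mM final); secreted IL-1B measured by AlphaLISA after 16 hr, decreased signal indicating inhibition.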
TDP1 cell CPT: growth inhibition of DT40 Tdp1-/-;hTDP1 cells with camptothecin (screen for TDP1 inhibitors); chicken DT40 Tdp1-/-;hTDP1 cells + 20 nM CPT, ATP luminescence, 48 h; Potency, µM (top dose mostly 46.2 µM), without a hit: top-dose activity change, negative = growth inhibition, hits mostly inhibitors; AID 686979; actives 12% (n = 420,000); also: potency is read from the fitted curve at half-maximal effect; % is scaled to controls: 0 for no effect and ±100 for the full control effect; nearly all actives have a fitted effect of over 55% in size
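Cell growth measured by CellTiter-Glo luminescence after a minimum 48 h, 37 C compound exposure with 20 nM CPT in Tdp1-knockout DT40 cells stably expressing hTDP1, seeded 400/well; qHTS titration format.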
ClpP mod: qHTS Assay for Activators of ClpP; ATP-dependent Clp protease proteolytic subunit (Bacillus subtilis (strain 168)), P80244; purified B. subtilis ClpP, FRET peptide cleavage, 20 min; Potency, µM (doses to about 57.5 µM), for the others: at the top dose activity change, negative = active; actives 1.9% (n = 340,000); active = well fitted falling curve with a large enough effect; inconclusive = small, poorly fitted or top-dose-only effect; inactive = no such curve, though single readings can be large or run the other way; also: potency is read from the fitted curve at half-maximal effect; the source files actives as falling curves though it sought activators and does not explain the sign; nearly all actives have a fitted effect of over 65% in size
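Buffer: 100 mM Tris/HCl pH8, 100 mM KCl, 0.05% low protease BSA, 2.5% glycerol, 0.01% Tween-20. ClpP 10 microg/mL final; 20 min RT; delta FRET normalized to ADEP and DMSO controls.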
An asterisk follows results filed as active. Rows were chosen to be rich in hits. Some 21% of all compounds tested hit in one or more screens of this group. Unless noted, calls follow the shape of the dose curve; as a rule, active = well fitted inhibition curve with a large enough effect; inconclusive = small, poorly fitted or top-dose-only effect; inactive = flat fitted curve, though single readings scatter.

Cc1cnc(C(=O)Nc2cccc(S(=O)(=O)N(C)C)c2)cn1 was read as DRD3 antagonist 5, D3 ag -2, DT40 TDP1 no CPT inconclusive, IL1B secr inh 24, TDP1 cell CPT -1% and ClpP mod -1%.
O=C(CC[C@H]1O[C@@H](n2ccc(=O)[nH]c2=O)[C@H](O)[C@@H]1O)NCCN1CCOCC1 was read as DRD3 antagonist 30, D3 ag 5, DT40 TDP1 no CPT 10%, IL1B secr inh -9, TDP1 cell CPT 0% and ClpP mod -2%.
S=c1[nH]nc(-c2ccco2)n1/N=C/C=C/c1ccccc1 was read as DRD3 antagonist -64*, D3 ag -13, DT40 TDP1 no CPT inconclusive, IL1B secr inh 13, TDP1 cell CPT 5% and ClpP mod 5%.
For CC1CCN(c2nc3c(S(=O)(=O)c4ccccc4)nnn3c3ccc(Cl)cc23)CC1 the results were D3 ag -1, DT40 TDP1 no CPT 18µM*, TDP1 cell CPT 16µM* and ClpP mod 4%.
`CC1CCN(c2oc(-c3cccc4ccccc34)nc2C#N)CC1` gave DRD3 antagonist -8, D3 ag 3, DT40 TDP1 no CPT -19%, IL1B secr inh -26, TDP1 cell CPT -20% and ClpP mod 5.6µM*.
For Cc1cc(OCC(=O)Nc2ccc(N3CCN(C(=O)c4ccco4)CC3)cc2)cc(C)c1Cl the results were DRD3 antagonist 53, D3 ag 55*, DT40 TDP1 no CPT 10µM*, IL1B secr inh -4, TDP1 cell CPT 9.2µM* and ClpP mod 0%.
`COc1ccc(N2CCN(C(=O)c3ccc(NS(=O)(=O)c4ccc(F)cc4)cc3)CC2)cc1` gave DRD3 antagonist -17, D3 ag -5, DT40 TDP1 no CPT inconclusive, IL1B secr inh -2, TDP1 cell CPT inconclusive and ClpP mod 0%.
Nc1nccnc1C(=O)OCC(=O)NC1CCCc2ccccc21 (centres undefined) was read as DRD3 antagonist 2, D3 ag 0, DT40 TDP1 no CPT 5%, IL1B secr inh 2, TDP1 cell CPT 1% and ClpP mod 4%.
Screening Cc1csc(NC(=O)c2ccc(C)c([N+](=O)[O-])c2)n1 returned DRD3 antagonist -8, D3 ag 8, DT40 TDP1 no CPT 16µM*, IL1B secr inh 4, TDP1 cell CPT inconclusive and ClpP mod 2%.
For CCOc1cc(CNc2ncc(-c3ccc(OC)cc3)n2C)ccc1O the results were DRD3 antagonist -13, D3 ag -7, DT40 TDP1 no CPT 18µM*, IL1B secr inh -19, TDP1 cell CPT inconclusive and ClpP mod -6%.
Screening O=C(NCCCN1CCN(c2ccc(F)cc2)CC1)NC12CC3CC(CC(C3)C1)C2 returned DRD3 antagonist -82*, D3 ag -1, DT40 TDP1 no CPT 21µM*, IL1B secr inh inconclusive and TDP1 cell CPT 16µM*.
Screening Cc1ccc2oc(C(=O)NCC(c3ccc(Cl)cc3)N3CCOCC3)c(C)c2c1 (centres undefined) returned D3 ag 6, DT40 TDP1 no CPT 10µM*, TDP1 cell CPT 8.2µM* and ClpP mod -5%.
For O=C(c1ccc2c(=O)n3c(nc2c1)CCC3)N1CCCSC1=Nc1ccccc1 the results were DRD3 antagonist -4, D3 ag 2, DT40 TDP1 no CPT 7%, IL1B secr inh 14, TDP1 cell CPT -8% and ClpP mod -5%.
Screening COc1ccc(N2CCN(Cc3nc4c(c(=O)[nH]c(=O)n4C)n3Cc3ccccc3F)CC2)cc1 returned D3 ag -23, DT40 TDP1 no CPT -5%, TDP1 cell CPT -20% and ClpP mod -1%.
